# Screening results from PubChem.
# UDG counterscr = Primary qHTS assay for inhibitors of Activation Induced Cytidine Deaminase (AID): UDG Counterscreen signal; Uracil-DNA glycosylase; FRET deamination/UDG coupled assay, UDG read, 4 h; Potency, µM (titrated, usually from 115 µM), for the others: at the top dose activity change, negative = inhibition, actives largely listed as inhibitors; hit rate 0.14% among 91,000; AID 1347430, 2020; note: potency is the fitted concentration of half-maximal effect; % is set by controls: 0 for no effect and ±100 for the full control effect; nearly all actives have a fitted effect of over 65% in size
# GPR32 ag = qHTS for Agonists of Human Resolvin D1 Receptor DRV1. Probable G-protein coupled receptor 32 (Homo sapiens), O75388. CHO-K1 GPR32 beta-arrestin PathHunter luminescence, 90 min; zero percent set by DMSO-only wells. activation, % at 76.9 µM. hit rate 2.5% among 48,000;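 active = activation of at least 60% and not above a set upper limit, about 1 call in 100 departs from these limits; inconclusive = activation of 40% to 60%, or above that upper limit; inactive = activation under 40%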; note: 0% is about no effect
# Target sequence (O75388 whole entry, looked up): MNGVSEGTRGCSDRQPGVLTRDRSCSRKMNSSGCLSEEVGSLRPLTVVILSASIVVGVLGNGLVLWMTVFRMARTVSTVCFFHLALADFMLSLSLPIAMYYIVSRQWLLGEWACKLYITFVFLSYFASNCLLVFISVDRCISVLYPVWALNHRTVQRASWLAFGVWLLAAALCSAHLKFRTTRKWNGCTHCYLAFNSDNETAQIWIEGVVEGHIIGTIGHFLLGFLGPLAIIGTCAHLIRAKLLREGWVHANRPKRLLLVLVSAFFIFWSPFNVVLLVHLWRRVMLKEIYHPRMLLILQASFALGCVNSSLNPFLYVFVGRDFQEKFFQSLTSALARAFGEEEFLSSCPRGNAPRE
#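 Beta-arrestin recruitment read-out: luminescence from complemented beta-Gal in CHO-K1 GPR32 PathHunter cells, measured 1 h after detection reagent at ambient temperature following 90 min compound exposure at 37 °C; DMSO served as basal (EC0) control.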
# AID inh = Primary qHTS assay for inhibitors of Activation Induced Cytidine Deaminase (AID): AID signal | Potency, µM (top dose mostly 115 µM), usual class: inhibitors | AID deamination FRET fluorescence, UDG-coupled, 4 h | hit rate 0.32% among 91,000 | Single-stranded DNA cytosine deaminase (Homo sapiens), Q9GZX7 | AID 1347428, 2020; note: potency is the fitted concentration of half-maximal effect; % is set by controls: 0 for no effect and ±100 for the full control effect; nearly all actives have a fitted effect of over 25% in size
# Target sequence (Q9GZX7 whole entry, looked up): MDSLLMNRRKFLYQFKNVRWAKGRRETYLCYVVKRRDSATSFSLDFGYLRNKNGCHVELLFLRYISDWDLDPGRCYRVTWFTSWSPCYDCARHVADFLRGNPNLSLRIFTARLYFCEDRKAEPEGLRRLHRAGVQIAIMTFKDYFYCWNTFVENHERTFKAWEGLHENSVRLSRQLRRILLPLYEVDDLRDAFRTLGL
# Numbers without * were called inactive; i = inactive; ? = inconclusive; · = not tested or not shown; [ ] = dose if it differs, or a comment. Only a selection was taken, and hits are over-represented in it overall. Unless noted, calls come from the whole dose curve; as a rule, active = well fitted curve in the direction sought with a large enough effect; inconclusive = small, poorly fitted or top-dose-only effect, or another doubt; inactive = no such curve, though single readings can be large; an effect the other way counts as inactive or inconclusive.
SMILES,UDG counterscr,GPR32 ag,AID inh
CN(C/C=C/C#CC(C)(C)C)Cc1cccc2ccccc12,·,95.0*,·
COc1ccc(Br)cc1CNC(=O)c1cnc2sc(N3CCCCCC3)nn2c1=O,-5.8%,-13.4,17.8µM*
COc1ccc2cnn(CC(=O)Nc3ccc(Cl)cc3Cl)c(=O)c2c1OC,2.9%,·,i
Cc1coc2cc3oc(=O)c(CC(=O)N4CCCCC4)c(C)c3cc12,6.6%,-7.1,i
CC(C)c1ccccc1NC(=O)CSc1nnc(COc2ccccc2Cl)o1,-23.4%[57.5 µM],86.5*,i
O=C(CSc1cn(CCNC(=O)c2cccc(C(F)(F)F)c2)c2ccccc12)Nc1ccc2c(c1)OCCO2,-6.7%,111.8*,?
CCOC(=O)c1c(C)oc2nc(C)nc(NCc3ccc(F)cc3)c12,12.8%,6.4,i
CC(C)(C)c1ccc(OCc2nc3ccccc3n2CCOc2ccccc2)cc1,-16.2%,-23.8,31.6µM*
COc1cccc(CN2CCCCC2)c1OC,-10.9%,·,i
Cc1ccccc1CS(=O)CCC(=O)Nc1ccccc1 (configuration not stated),4.7%,·,i
Cc1ccc(-c2nc(CN3CCCC3c3nnc4ccccn34)co2)c(C)c1 (configuration not stated),7.9%,·,i
CCCn1cc(S(=O)(=O)c2ccc(C)cc2)c(=O)c2cc(OC)c(OC)cc21,-5.7%,-7.0,i
CC1(C)Cc2cc(C(=O)NC3CC3)ccc2C1(C)c1ccc(C(=O)NC2CC2)cc1 (configuration not stated),-3.9%,·,i
COc1cc(-c2nc3cccc(C)n3c2Nc2ccc3c(c2)OCCO3)ccc1O,-6.5%,61.2*,i
Cc1nc(-c2ccc(Cl)cc2)sc1CCNC(=O)c1ccc(C(F)(F)F)cc1,20.9%,-3.6,i
CC(=O)Nc1ccc(NC(=O)C(C)OC(=O)c2cccc3c(=O)c(C)c(-c4ccccc4)oc23)cc1 (configuration not stated),1.3%,·,i
CCN1c2cc(C)ccc2-n2cccc2C12CCN(C(=O)Nc1cc(OC)c(OC)c(OC)c1)CC2,89.1µM*,-23.6,?
CCCCN(CCCC)CCNC(=O)c1cn(CC)c2ccc(S(=O)(=O)N3CCc4ccccc4C3)cc2c1=O,?,12.1,28.2µM*
Cc1cc(OCC(O)CN2CCN(c3cccc(Cl)c3)CC2)ccc1Cl (configuration not stated),-15.3%[57.5 µM],69.8*,?
Cc1ccc(C)n1-c1nnc(N2CCCC(C(=O)Nc3ccccc3F)C2)s1 (configuration not stated),3.0%,·,i
CCOC(=O)c1[nH]c(C)c(C(=O)NCc2ccc(F)cc2)c1C,-14.4%,11.4,i
CC(C)(C)c1ccccc1NC(=O)CSc1nc2ncc(Br)cc2[nH]1,29.1%,·,i
C=CCOc1ccc(C(=O)NCC(F)(F)F)cc1,-7.9%,·,i
C=CCOc1ccc(C(=O)Nc2ccccc2C(C)C)cc1,0.6%,·,i
COc1ccc(C=O)cc1CSc1ccc(C)cc1,-3.6%,·,i
SMILES,UDG counterscr,GPR32 ag,AID inh
Cc1ccc(-n2ncc3c(NCCc4ccccc4)ncnc32)cc1C,-12.8%,7.6,?
CCOc1cc(CNc2ccc(O)cc2)cc(Br)c1OCc1ccccc1,-13.5%,-25.7,i
CCOc1ccc(NC(=O)Cn2c(=O)oc3cc(S(=O)(=O)N4CCC(C)CC4)ccc32)cc1,?,117.0*,i
COc1cccc2cc(C(=O)OCC(=O)c3ccc(C)cc3)c(=O)oc12,-3.0%,·,i
CC(=O)NCC(=O)OCc1ccc(COC(=O)CNC(C)=O)cc1,1.9%,·,i
Clc1cccc(-n2ncc3c(NC4CCCC4)ncnc32)c1,1.1%,·,i
O=C(NCc1ccco1)c1c[nH]c2ccc(S(=O)(=O)Nc3ccc(F)cc3F)cc2c1=O,-10.8%[57.5 µM],62.8*,i
CC(C)NCc1ccc(OCc2ccccc2)cc1,-2.5%,·,i
Cc1ccc(CN2C(=O)SC(Nc3ccc(Cl)cc3)C2=O)cc1 (configuration not stated),-0.8%,61.5*,i
CN1C(=O)Cc2cc(S(=O)(=O)CCC(=O)N3CCN(c4ccccc4F)CC3)ccc21,?,-23.2,i
CCOc1ccc(CNCc2c(C(=O)O)c(C)n(Cc3c(F)cccc3Cl)c2C)cc1OC,-2.5%,8.4,i
Cc1nc(-c2ccc(F)cc2)sc1CCNC(=O)c1ccccc1,4.9%,62.2*,i
Cc1ccc(CNC(=O)c2c[nH]n3c(=O)c(Cc4ccc(F)cc4Cl)c(C)nc23)cc1,-7.2%,6.3,70.8µM*
CCOc1cc(CNc2ccc(O)cc2)ccc1OCc1ccc(Cl)cc1,-7.4%,8.1,?
O=S(=O)(NCCc1nnc2ccc(SCc3cccc(Cl)c3)nn12)c1ccccc1,20.6%,-22.4,39.8µM*
Cc1ccc(C)c(CSc2ccc3nnc(CCNS(=O)(=O)c4ccccc4)n3n2)c1,25.4%,2.0,?
COc1cccc(Cn2nc(SC)c(S(=O)(=O)c3ccccc3)c2N(C(C)=O)C(C)=O)c1,-18.1%,?,i
CCc1ccc(-n2c(=O)c3c4c(sc3n(CC(=O)NCCCOC)c2=O)CCC4)cc1,-1.3%,-19.2,i
Cc1ccc(CN2C(=O)N(c3ccc(F)cc3)C(=O)C2CC(=O)Nc2ccc(Cl)cc2)cc1 (configuration not stated),-3.9%,4.3,i
COc1cccc(NC(CNS(=O)(=O)c2ccc(Cl)cc2)c2ccccc2)c1 (configuration not stated),-20.6%,77.4*,i
Cc1ccc(C(=O)c2cn(Cc3c(F)cccc3Cl)c3nc(C)ccc3c2=O)cc1,-6.8%,82.2*,i
CCN(C(=O)C(C)S(=O)(=O)Cc1cccc(Cl)c1)c1ccccc1 (configuration not stated),5.8%,·,i
COc1ccccc1NC(=O)CSC1=Nc2ccccc2C2=NC(CC(=O)NCCc3ccccc3)C(=O)N12 (configuration not stated),-8.8%,-9.3,i
Cc1ccc(Nc2sc(C(=O)c3ccccc3)c(N)c2C(N)=O)cc1,-20.8%,-18.5,i
CCCNC(=O)c1cccc(CNCc2ccc(F)cc2)c1,-7.8%,·,i
SMILES,UDG counterscr,GPR32 ag,AID inh
Cc1ccc(S(=O)(=O)N2CCN(CCNC(=O)COc3ccccc3)CC2)cc1,-4.6%,·,i
Cn1nc(CC(=O)OCC(=O)NC2CC2)c2ccccc2c1=O,1.5%,·,i
CN(C)CCCNc1cc(N2CCN(C3CCCCC3)CC2)c2noc3c2c1C(=O)c1ccccc1-3,31.0%,-4.7,39.8µM*
CC(C)(C)c1ccc(-c2nc(SCCCOc3ccccc3)n3[nH]c(=O)cc3n2)cc1,-16.2%,-19.6,79.4µM*
CC(Nc1cccc(N2CCCC2=O)c1)c1nc(C(C)(C)C)no1 (configuration not stated),-10.9%,·,i
CNC(=S)N/N=C1/CCCCC1C (configuration not stated),-2.6%,·,i
COc1ccc(N2CCN(CC(O)COc3c(OC)cccc3OC)CC2)cc1 (configuration not stated),-15.4%[57.5 µM],6.4,i
COc1ccc(-c2nc3ccccc3o2)cc1NC(=O)c1cccnc1,15.8%,86.1*,i
COCCNC(=O)NC(=O)CN(C)Cc1cccs1,3.2%,·,i
CCOC(=O)CSc1nc2ccc(NC(=O)COc3ccccc3C)cc2s1,7.0%,75.2*,i
